# In the library only some 3.5% were active in any assay of this set; here they are far more common.
# Vc quorum ag: inducers of Vibrio cholerae quorum light production without autoinducers, primary screen, BH1578 luxS cqsA deficient, single point | V. cholerae BH1578 lux reporter, luminescence, 6 h | activation, % at 18.7 µM | 350,000 compounds, 0.16% hits | AID 588436, 2011; in the data active = activation mostly above about 9.7%, no sharp cut-off
# Anthrax LF inh2: Bacillus anthracis LF protease inhibitors, primary screen, biochemical, multiplex microsphere, MLPCN library | Lethal factor (Bacillus anthracis), P15917 | multiplex microsphere protease cleavage assay | inhibition, % at 10 µM | 360,000 compounds, 0.12% hits; in the data active = inhibition above about 30%; note: plate controls were buffer without enzyme for full effect and enzyme alone for no effect
# Target sequence (P15917 whole entry, looked up): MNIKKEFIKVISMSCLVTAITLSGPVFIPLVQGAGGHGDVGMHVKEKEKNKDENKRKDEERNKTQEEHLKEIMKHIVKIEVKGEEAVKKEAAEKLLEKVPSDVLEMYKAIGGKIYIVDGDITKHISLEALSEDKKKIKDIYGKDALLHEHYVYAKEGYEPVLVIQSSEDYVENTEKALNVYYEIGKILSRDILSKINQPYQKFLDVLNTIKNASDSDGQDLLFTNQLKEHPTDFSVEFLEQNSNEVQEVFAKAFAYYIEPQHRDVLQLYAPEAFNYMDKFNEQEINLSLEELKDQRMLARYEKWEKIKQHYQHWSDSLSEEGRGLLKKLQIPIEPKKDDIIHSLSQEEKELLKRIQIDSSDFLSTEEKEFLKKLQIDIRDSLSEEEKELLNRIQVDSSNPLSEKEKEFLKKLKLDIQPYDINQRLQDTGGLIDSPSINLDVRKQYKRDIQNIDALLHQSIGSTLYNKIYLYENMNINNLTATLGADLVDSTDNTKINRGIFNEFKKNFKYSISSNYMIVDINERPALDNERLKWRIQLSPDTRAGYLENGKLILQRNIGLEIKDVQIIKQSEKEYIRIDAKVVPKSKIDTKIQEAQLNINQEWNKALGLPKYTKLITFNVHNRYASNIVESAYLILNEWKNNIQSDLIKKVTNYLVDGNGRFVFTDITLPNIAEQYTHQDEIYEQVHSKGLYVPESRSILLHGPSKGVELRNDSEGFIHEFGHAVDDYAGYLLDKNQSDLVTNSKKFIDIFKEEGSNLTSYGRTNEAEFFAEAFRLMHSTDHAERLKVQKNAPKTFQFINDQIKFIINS
# Bead autofluor: compound fluorescence in toxin protease inhibitor counterscreen; compound autofluorescence counterscreen, microsphere flow cytometry; active compounds read high; fluorescence intensity (concentration not given with the values); 360,000 compounds, 3.1% hits; AID 624483; in the data active = fluorescence intensity above about 16000
# BoNT F protease: BoNT/F light chain protease inhibitors, primary screen, biochemical, flow cytometry, MLPCN library; Botulinum neurotoxin type F light chain protease (Clostridium botulinum); Multiplex microsphere protease cleavage assay; inhibition, % at 10 µM; 360,000 compounds, 0.22% hits; in the data active = inhibition above about 35%, passing the limit was not always enough; note: plate controls were buffer without enzyme for full effect and enzyme alone for no effect
# BoNT A protease: BoNT/A light chain protease inhibitors, primary screen, biochemical, flow cytometry, MLPCN library; inhibition, % at 10 µM; 360,000 compounds, 0.17% hits; multiplex microsphere protease substrate cleavage; Botulinum neurotoxin type A light chain protease (Clostridium botulinum A str. ATCC 3502); in the data active = inhibition above about 30%; note: plate controls were buffer without enzyme for full effect and enzyme alone for no effect
# BoNT-A LC CP2: BoNT/A light chain protease inhibitors, confirmation, biochemical, flow cytometry, cherry pick 2; shares compounds with BoNT A protease; multiplex microsphere protease cleavage assay; inhibition, % at 10 µM; 150 compounds, 10% hits; in the data active = inhibition above about 24%
# Anthrax LF CP2: Bacillus anthracis LF protease inhibitors, confirmation, biochemical, multiplex microsphere. 150 compounds, 7% hits. shares compounds with BoNT A protease. AID 602327, 2012. multiplex microsphere protease cleavage assay. inhibition, % at 10 µM
# BoNTF LC inh 2: BoNT/F light chain protease inhibitors, confirmation, biochemical, flow cytometry, cherry pick 2 | multiplex microsphere protease cleavage assay | inhibition, % at 10 µM | shares compounds with BoNT A protease | 150 compounds, 7% hits
# Active calls of the source: *; i = inactive; x = no result shown. Cut-off read from the data, not from the text of the source, unless noted: active = inhibition above about 25%; inactive = the rest.
SMILES,Vc quorum ag,Anthrax LF inh2,Bead autofluor,BoNT F protease,BoNT A protease,BoNT-A LC CP2,Anthrax LF CP2,BoNTF LC inh 2
Cc1ccc(S(=O)(=O)N2CC(O)C[C@H]2C(=O)OCC(=O)N2CCN(c3ccc(F)cc3)CC2)cc1C (stereo partly drawn),1.8,97.4*,5341,97.2*,98.9*,2.2,0.4,4.9
S=C1NC2=C(C(c3ccc(Br)cc3)N1)N1CCC2CC1 (stereo not drawn),-0.2,1.1,3547,0.0,-0.8,x,x,x
Cc1cc2nc(-c3ccc(F)cc3)c(Cc3cccc(Cl)c3)n2c(C)c1Br,x,-1.0,4535,-5.5,1.6,2.8,0.0,5.7
O=C(C[n+]1ccc(C(=O)c2ccccc2)cc1)Nc1ccccc1OC(F)F,i,64.5*,2711,32.4,54.9*,2.5,2.5,-4.0
Cc1ccc(-c2nc3cc(C)c(Br)c(C)n3c2Cc2cccc(Cl)c2)cc1,x,-5.1,4668,0.2,1.0,26.4*,-2.1,15.5
Cc1cccc(NC(=O)NCc2ccc3[nH]c(C)cc3c2)c1,-0.3,-86.7,2613,-97.2,49.5*,3.0,1.1,12.0
Nn1c(-c2ccccc2Cl)nnc1-c1ccccc1Cl,1.9,-1.8,2794,-4.0,0.3,x,x,x
CC(Oc1ccccc1F)c1nnc(SCC(=O)c2c(N)n(C3CC3)c(=O)[nH]c2=O)o1 (stereo not drawn),i,98.1*,5129,90.7*,95.9*,1.4,-0.2,0.4
CCOC(=O)C1=C(COC(=O)C2CC(=O)N(c3ccccc3F)C2)NC(=O)NC1C (stereo not drawn),i,2.1,7525,1.2,0.8,x,x,x
CCOC(CNC(=O)Cn1nc(C)c2ccccc21)OCC,i,-2.7,4376,1.3,-0.7,x,x,x
O=C(O)c1ccc(Cl)c(S(=O)(=O)Nc2cccc(C(=O)Nc3cccc(C(F)(F)F)c3)c2)c1,2.2,3.1,6712,-6.2,-2.6,x,x,x
Cc1cc2nc(-c3ccccc3)c(Cc3cccc(Cl)c3)n2c(C)c1Br,x,-4.4,4680,-2.7,-0.6,16.4,-3.6,12.5
O=P(Cc1ccccc1O)(c1ccccc1)c1ccccc1,i,1.2,2537,-17.4,-1.7,x,x,x
CCN(CC)c1ccc2cc(C(=O)c3cccs3)c(=O)oc2c1,x,32.6*,5733,32.2,53.5*,21.9,20.9,16.4
O=C(CCC1CCCC1)N1CCN(S(=O)(=O)c2ccc(Br)cc2)CC1,i,89.4*,6066,82.7*,80.0*,2.5,0.1,6.1
CCN(CC)c1ccc2cc(S(=O)(=O)c3ccc(Cl)cc3)c(=O)oc2c1,-0.5,42.2*,3309,21.0,67.5*,26.3*,25.4*,15.2
O=C(N/N=C/c1ccc2cccnc2c1)c1nc2ccccc2c(=O)[nH]1,i,-8.5,6015,-12.1,-4.5,x,x,x
COc1cccc(NC(=O)c2cc(-c3cccnc3)nc3c(Cl)cccc23)c1,i,-1.7,15951,1.2,1.5,x,x,x

# Screens as filed in PubChem BioAssay.
